The panel holds about 83,000 compounds, 20% with a hit somewhere; the sample as a whole holds those more often.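 Percent growth is the endpoint: 0 to 100 indicates growth inhibition (40 means 60% inhibition), 0 means no net growth, and negative values indicate cell death.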 A number with no mark means an inactive call. Active and inactive are the calls of the source. Rule for the calls: active = growth percent below 10; inactive = the rest.

In the first experiment the test system is TK-10 renal. Nature of the experiment: NCI-60 one-dose screen, 48 h (100 = growth as untreated, 0 = no growth, -100 = all killed). Particulars: 10 µM unless noted.
In the case of `Oc1cccc2ccc(-c3nnc(SCc4ccc(O)c5ncccc45)o3)nc12`, the growth was 27.9%.

Turning to `COC(=O)c1[nH]nc2c1C1(C(=O)N(C)c3ccccc31)C(C#N)=C(N)O2` (stereo not drawn), the growth is 102%.

As to `Cc1ccc2sc3c(c2c1)OC(N)=C(C#N)C3c1ccc(Cl)cc1` (stereo not drawn), the growth is 97.3%.

With `CC1=NC2=NN3C(=NN2C(c2ccccc2)=C1)N=NC(c1ccc(Br)cc1)=C3c1ccc(Br)cc1`, the growth is 128%.

In the case of `Cn1ccnc1C(=O)/C=C/c1ccc(NC(=O)c2c(F)c(F)c(F)c(F)c2F)cc1`, the growth is 133%.

In the case of `COc1ccc(/C=C/C(=O)c2cc(S(N)(=O)=O)c(OC)cc2OC)cc1`, the growth was 92.9%.

For `N#Cc1cccc(CN2CCC3=C(C2)C(=O)N(Cc2ccc(Cl)cc2)C2=NCCCN23)c1`, the growth is 60.4%.

For the molecule `Cc1nn(-c2ccccc2)c2ncnc(N/N=C/c3ccccc3O)c12`, the growth was 40.6%.

Consider `COc1ccc(CCN2C(=O)CSC2=S)cc1`, for which the growth was 65.1%.

As for `CC(=O)N1C(=S)NC(=O)C1CC(C)C` (stereo not drawn), the growth was 100%.

As to `Cc1ccc2sc3c(c2c1)OC(N)=C(C#N)C3c1cccc(F)c1` (stereo not drawn), the growth was 36.1%.

On to `COc1cc(-c2nc(SC(C)C)n(C(C)C)c(=O)c2C#N)ccc1OCc1ccccc1`, for which the growth was 42.1%.

Turning to `C/C(=N\O)[C@H]1C[C@]23CC[C@]4(C)[C@H](CC[C@@H]5[C@@]6(C)CC/C(=N/O)C(C)(C)[C@@H]6CC[C@]54C)[C@H]2[C@H](C)C1(C)OC3`, the growth was 73.7%.

As for `NS(=O)(=O)c1ccc(-n2cc(-c3cccc(NC(=O)c4ccc(N5CCOCC5)c(C(F)(F)F)c4)c3)nn2)cc1`, the growth is 98.6%.

In the case of `O=C1/C(=C/C=C/c2ccco2)SC(=S)N1c1ccccc1`, the growth is 95.5%.

Regarding `COc1cc(OC)c(S(N)(=O)=O)cc1C(C)=O`, the growth is 94.9%.

Regarding `CNC(=O)c1cc(Oc2ccc3nc(NC(=O)c4cc(N5CCOCC5)cc(C(F)(F)F)c4)sc3c2)ccn1`, the growth is 92.3%.

Take `CCCCCc1ccc(S(=O)(=O)Nc2cccc(-c3csc(NC(=O)CCCCCN4CCN(CCO)CC4)n3)c2)cc1`: the growth was 127%.

For the molecule `CNC(=O)c1cc(Oc2ccc3nc(NC(=O)c4cccc(OC(F)(F)F)c4)sc3c2)ccn1`, the growth was 101%.

`Cc1cc(C)c(N2C(=O)CC(Nc3ccc(Cl)cc3Cl)C2=O)c(C)c1` (stereo not drawn): the growth was 109%.

Consider `Cc1ccc(C(=O)NN2C(=O)/C(=C/C=C/c3ccco3)SC2=S)cc1`, for which the growth is 118%.

For the molecule `CC/C(=C/c1c(O)cccc1OC)c1ccc2c(OC)cccc2[o+]1`, the growth was 121%.

Take `Cc1ccc2c(c1)C(=O)/C(=C/c1cccc(F)c1)S2`: the growth was 123%.

On to `COc1cc(/C=C2\C(=O)Nc3ccccc32)ccc1OCc1ccc(F)cc1`, for which the growth is 130%.

For `N/C(=N\C(N)=N\c1nc2ccccc2s1)c1ccc(C(F)(F)F)cc1`, the growth is 102%.

Regarding `CN(C)CCNC(=O)c1ccc(-c2nc3ccc4[nH]ncc4c3c3c2COCC3)cc1`, the growth was 44%.

Consider `O=C(Nc1ccc(N=Cc2c(O)[nH]c3ccccc23)cc1)Nc1nccs1`, for which the growth is 75.7%.

In the case of `O=C(Nc1nonc1-c1ccccc1)c1ccc(C(F)(F)F)cc1`, the growth is 146%.

As to `COc1cccc(C(=O)Nc2cccc(C#Cc3cccc4[nH]nc(N)c34)c2)c1`, the growth was 96.5%.

Regarding `Cn1ccnc1C(=O)/C=C/c1ccc(NC(=O)c2ccc(F)cc2)cc1`, the growth is 89.5%.

For the molecule `Nc1nc(-c2cccc([N+](=O)[O-])c2)c(N=Nc2ccccc2)s1`, the growth is 81.7%.

Turning to `Cc1ccc(N2C(=O)/C(=C/C=C/c3ccco3)SC2=S)cc1`, the growth was 117%.

On to `COc1cc(OC)c(S(N)(=O)=O)cc1C(=O)/C=C/c1ccc(C)cc1`, for which the growth is 25.5%.

In the case of `CN1CCC(n2cc(Nc3ncc4c(=O)n(-c5c(Cl)cccc5Cl)cc(Br)c4n3)cn2)CC1`, the growth was 47%.

For the molecule `C#CC(=O)N(c1ccc(OC)cc1OC)C(C(=O)NCC(=O)OCC)c1cccs1` (stereo not drawn), the growth was 105%.

With `COc1ccc(/C=C(/C)c2ccc3ccc(OC)cc3[o+]2)c(O)c1`, the growth was 174%.

As to `Cc1ccc(-c2cc3nc(C(Cl)Cl)nc(C)n3n2)cc1`, the growth is 166%.

With `Cc1ccc(-c2nnc(SCc3ccc(O)c4ncccc34)n2-c2ccccc2)cc1`, the growth is 7.85% (active).

On to `CCOc1ccccc1NC1=C(Cl)C(=O)c2nc(C)ccc2C1=O`, for which the growth was 124%.

A further experiment concerns ACHN renal. The experiment is described as above. As to conditions: 10 µM unless noted.
In the case of `Oc1cccc2ccc(-c3nnc(SCc4ccc(O)c5ncccc45)o3)nc12`, the growth was 7.94% (active).

Consider `COC(=O)c1[nH]nc2c1C1(C(=O)N(C)c3ccccc31)C(C#N)=C(N)O2` (stereo not drawn), for which the growth was 97.9%.

With `Cc1ccc2sc3c(c2c1)OC(N)=C(C#N)C3c1ccc(Cl)cc1` (stereo not drawn), the growth is 87.4%.

For the molecule `CC1=NC2=NN3C(=NN2C(c2ccccc2)=C1)N=NC(c1ccc(Br)cc1)=C3c1ccc(Br)cc1`, the growth is 99.3%.

Consider `Cn1ccnc1C(=O)/C=C/c1ccc(NC(=O)c2c(F)c(F)c(F)c(F)c2F)cc1`, for which the growth was 101%.

Consider `COc1ccc(/C=C/C(=O)c2cc(S(N)(=O)=O)c(OC)cc2OC)cc1`, for which the growth is 81.1%.

`N#Cc1cccc(CN2CCC3=C(C2)C(=O)N(Cc2ccc(Cl)cc2)C2=NCCCN23)c1`: the growth was 38.4%.

For the molecule `Cc1nn(-c2ccccc2)c2ncnc(N/N=C/c3ccccc3O)c12`, the growth is 3.52% (active).

For the molecule `COc1ccc(CCN2C(=O)CSC2=S)cc1`, the growth is 99.1%.

`CC(=O)N1C(=S)NC(=O)C1CC(C)C` (stereo not drawn): the growth is 105%.

In the case of `Cc1ccc2sc3c(c2c1)OC(N)=C(C#N)C3c1cccc(F)c1` (stereo not drawn), the growth is 20.6%.

In the case of `COc1cc(-c2nc(SC(C)C)n(C(C)C)c(=O)c2C#N)ccc1OCc1ccccc1`, the growth is 32.5%.

Take `C/C(=N\O)[C@H]1C[C@]23CC[C@]4(C)[C@H](CC[C@@H]5[C@@]6(C)CC/C(=N/O)C(C)(C)[C@@H]6CC[C@]54C)[C@H]2[C@H](C)C1(C)OC3`: the growth was 104%.

As to `NS(=O)(=O)c1ccc(-n2cc(-c3cccc(NC(=O)c4ccc(N5CCOCC5)c(C(F)(F)F)c4)c3)nn2)cc1`, the growth was 43.5%.

As to `O=C1/C(=C/C=C/c2ccco2)SC(=S)N1c1ccccc1`, the growth is 67.3%.

As for `COc1cc(OC)c(S(N)(=O)=O)cc1C(C)=O`, the growth is 107%.

Regarding `CNC(=O)c1cc(Oc2ccc3nc(NC(=O)c4cc(N5CCOCC5)cc(C(F)(F)F)c4)sc3c2)ccn1`, the growth was 87.9%.

`CCCCCc1ccc(S(=O)(=O)Nc2cccc(-c3csc(NC(=O)CCCCCN4CCN(CCO)CC4)n3)c2)cc1`: the growth was 99.4%.

Consider `CNC(=O)c1cc(Oc2ccc3nc(NC(=O)c4cccc(OC(F)(F)F)c4)sc3c2)ccn1`, for which the growth is 75.2%.

As for `Cc1cc(C)c(N2C(=O)CC(Nc3ccc(Cl)cc3Cl)C2=O)c(C)c1` (stereo not drawn), the growth was 103%.

Take `Cc1ccc(C(=O)NN2C(=O)/C(=C/C=C/c3ccco3)SC2=S)cc1`: the growth was 107%.

Regarding `CC/C(=C/c1c(O)cccc1OC)c1ccc2c(OC)cccc2[o+]1`, the growth was 99.2%.

In the case of `Cc1ccc2c(c1)C(=O)/C(=C/c1cccc(F)c1)S2`, the growth was 102%.

Turning to `COc1cc(/C=C2\C(=O)Nc3ccccc32)ccc1OCc1ccc(F)cc1`, the growth is 102%.

With `N/C(=N\C(N)=N\c1nc2ccccc2s1)c1ccc(C(F)(F)F)cc1`, the growth is 27.8%.

As to `CN(C)CCNC(=O)c1ccc(-c2nc3ccc4[nH]ncc4c3c3c2COCC3)cc1`, the growth is 69.4%.

In the case of `O=C(Nc1ccc(N=Cc2c(O)[nH]c3ccccc23)cc1)Nc1nccs1`, the growth is 40.7%.

Take `O=C(Nc1nonc1-c1ccccc1)c1ccc(C(F)(F)F)cc1`: the growth was 82.1%.

For the molecule `COc1cccc(C(=O)Nc2cccc(C#Cc3cccc4[nH]nc(N)c34)c2)c1`, the growth is 51%.

Take `Cn1ccnc1C(=O)/C=C/c1ccc(NC(=O)c2ccc(F)cc2)cc1`: the growth was 37.6%.

In the case of `Nc1nc(-c2cccc([N+](=O)[O-])c2)c(N=Nc2ccccc2)s1`, the growth was 63.2%.

In the case of `Cc1ccc(N2C(=O)/C(=C/C=C/c3ccco3)SC2=S)cc1`, the growth was 101%.

On to `COc1cc(OC)c(S(N)(=O)=O)cc1C(=O)/C=C/c1ccc(C)cc1`, for which the growth was 29.7%.

For the molecule `CN1CCC(n2cc(Nc3ncc4c(=O)n(-c5c(Cl)cccc5Cl)cc(Br)c4n3)cn2)CC1`, the growth was 24%.

For `C#CC(=O)N(c1ccc(OC)cc1OC)C(C(=O)NCC(=O)OCC)c1cccs1` (stereo not drawn), the growth was -90.2% (active).

With `COc1ccc(/C=C(/C)c2ccc3ccc(OC)cc3[o+]2)c(O)c1`, the growth is 70.2%.

Turning to `Cc1ccc(-c2cc3nc(C(Cl)Cl)nc(C)n3n2)cc1`, the growth is 87.4%.

As to `Cc1ccc(-c2nnc(SCc3ccc(O)c4ncccc34)n2-c2ccccc2)cc1`, the growth was 8.47% (active).

As for `CCOc1ccccc1NC1=C(Cl)C(=O)c2nc(C)ccc2C1=O`, the growth was -99.1% (active).

The record behind these values is PubChem BioAssay (NCI).
